The panel holds about 83,000 compounds, 20% with a hit somewhere; the sample as a whole holds those more often.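 Cell lines were cultured in 96-well plates, exposed to a single compound concentration, and assessed for percent growth 48 hours later.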 A number with no mark means an inactive call. The source made the active and inactive calls.
Tested on: BT-549 breast
Assay: NCI-60 one-dose screen, 48 h (100 = growth as untreated, 0 = no growth, -100 = all killed)
Conditions: 10 µM unless noted
Description: Growth inhibition of the BT-549 human tumor cell line is measured as a screen for anti-cancer activity. Cells are grown in 96 well plates and exposed to the test compound for 48 hours. Compounds are tested at a single concentration, which is 10^-5 M for most compounds. The reported endpoint is percent growth (GI% or GIPRCNT), where numbers from 0 - 100% represent growth inhibition, and numbers from -100% - 0 represent cell death. For example, a value of 40 represents 60% growth inhibition. A value of 0 means no net growth occurred over the course of the experiment. A value of -40 indicates 40% of cells at the beginning of the experiment died by the end of the experiment. A value of -100 means all cells are dead at the end of the experiment.
NCI-60 Human Tumor Cell Lines Screen was performed using the standard one-dose NCI protocol, which is described in more detail at https://dtp.cancer.gov/discovery_development/nci-60/default.htm.
Compounds with GIPRCNT values below 10 were considered active. Activity score was based on GIPRCNT using the following formula: […]
Score is 0 for GIPRCNT values of 100 or above, 50 for GIPRCNT values of 0, and 100 for GIPRCNT values of -100.

Structure (SMILES)	growth
Nc1n[nH]c2cccc(C#Cc3cccc(NC(=O)c4cc(N5CCOCC5)cc(C(F)(F)F)c4)c3)c12	63.4%
O=C(Nc1cccc(-c2cccc(F)c2)c1)C1CCN(Cc2cccc3cccnc23)CC1	76.3%
CCOCCc1c(O)nc(SC)[nH]c1=O	110%
COc1cc2cc(c1Cl)N(C)C(=O)C[C@H](OC(=O)[C@H](C)N(C)C(=O)CCS)C[C@]1(C)O[C@H]1[C@H](C)[C@@H]1C[C@@](O)(NC(=O)O1)[C@H](OC)/C=C/C=C(\C)C2	21.9%
C/C(=C\c1cnc(C)s1)[C@@H]1C[C@@H]2O[C@@H]2CCC[C@H](C)[C@H](O)[C@@H](C)C(=O)C(C)(C)[C@@H](O)CC(=O)O1	39.4%
CC(=O)[C@@H]1CC[C@]2(C(=O)O)CC[C@]3(C)[C@H](CC[C@@H]4[C@@]5(C)Cc6c([nH]c7ccccc67)C(C)(C)[C@@H]5CC[C@]43C)[C@@H]12	71.9%
N#Cc1c(NC(=O)c2cccs2)[n+]([O-])c2cc(C(F)(F)F)ccc2[n+]1[O-]	93.9%
Cc1cc(Nc2nc(SCc3ccc(C(=O)Nc4ccc(F)cc4N)cc3)nn3cccc23)n[nH]1	27%
COc1ccc2nc(-c3ccc(Cl)cc3)cc(C(=O)N3N=C(c4ccc(N)cc4)CC3c3ccccc3)c2c1 (stereo not given)	44%
CC(C)CSc1nc(Nc2ccccc2)c(C#N)c(-c2ccc(F)cc2)n1	28%
CCOc1ccc(C2N(c3cc(OC)c(OC)c(OC)c3)C(=O)C2(F)F)cc1 (stereo not given)	44.2%
COc1ccc(C2N(c3cc(OC)c(OC)c(OC)c3)C(=O)C2(F)F)cc1F (stereo not given)	35%
NS(=O)(=O)c1ccc(C2C3=C(CCCC3=O)OC3=C2C(=O)c2ccccc2C3=O)cc1 (stereo not given)	-99.8% (active)
COc1cc(C2=NNC(c3ccc(N(C)C)cc3)C2)cc(OC)c1OC (stereo not given)	35.1%
O=S(=O)(Nc1nccs1)c1ccc(Nc2nc(-c3ccncc3)cs2)cc1	125%
O=C1NCc2ccc3c(-c4cccc(Cl)c4)c[nH]c3c21	58.5%
O=CN1N=C(c2ccc(Cl)cc2)CC1c1cccc(Nc2ccnc3cc(C(F)(F)F)ccc23)c1 (stereo not given)	53.9%
COc1cc(/C=C/CO)cc(OC)c1O[C@@H]1O[C@H](CO)[C@@H](O)[C@H](O)[C@H]1O	104%
Cc1nn(-c2ccc(-c3ccc(OC(F)(F)F)cc3)cc2)c2nc(-c3ccccc3)nc(N)c12	98.1%
O=c1[nH]nc(-c2ccc(Br)cc2)c2sc(NC(=S)Nc3ccc(Cl)cc3)nc12	92.6%

Structure (SMILES)	growth
CCOC(=O)c1c(-c2ccc(O)cc2)c(C#N)c2c(C#N)c(N)nn2c1N	60.9%
CN1CCN(C(=O)[C@@]2(C)CC[C@]3(C)CC[C@]4(C)C(=CC[C@@H]5[C@@]6(C)CC[C@H](OC(=O)c7cccnc7)C(C)(C)[C@@H]6CC[C@]54C)[C@@H]3C2)CC1	73.8%
C#CC[C@@H]1C[C@]2(C)[C@H]3CC[C@@H]4[C@H]5[C@H](C(=C)C)CC[C@]5(C(=O)O)CC[C@@]4(C)[C@]3(C)CC[C@H]2C(C)(C)[C@H]1O	29%
NCCCn1c2c(c3cc(-c4ccn[nH]4)ccc3c1=O)C(=O)c1ccccc1-2	77.3%
O=[N+]([O-])c1cccc(CN(Cc2cccc([N+](=O)[O-])c2O)c2ccccc2)c1O	88.9%
COC(=O)CCc1cc(O)c2c(c1)[C@@H](C(=O)OC)[C@H](c1ccc(O)c(O)c1)O2	51.7%
CC(=O)Nc1c(C(=O)Nc2ccccc2)sc2nc3c(cc12)C(OC(C)=O)CCC3 (stereo not given)	83.6%
COc1cccc(NC(=O)Nc2ccc(Nc3ncnc4[nH]c(C)c(C)c34)cc2)c1	97.7%
COc1cc(-c2csc(NC(=O)Nc3ccc(C(F)(F)F)cc3)n2)cc(OC)c1OC	-8.1% (active)
C=C1C(=O)O[C@H]2[C@H]1CC/C(C=Nc1c(N)cc(F)cc1Br)=C\CC[C@@]1(C)O[C@@H]21	84.8%
O=CN1N=C(c2ccc3c(c2)OCO3)CC1c1cccc(Nc2ccnc3cc(C(F)(F)F)ccc23)c1 (stereo not given)	75%
COC(=O)c1ccc2c(c1)NC(=O)[C@@H]1CCCN21	87.2%
COc1ccc2nc(-c3ccc(Cl)cc3)cc(-c3nnc(SC/C(=N/O)c4ccccc4)o3)c2c1	46.8%
O=[N+]([O-])c1ccc(Oc2ccc(-c3ccccc3)cc2)cc1	79.6%
CC(/C=C/c1ccccc1)=N/NC(=O)c1ccncc1	105%
COc1ccc(C2=NN(c3ccc(S(N)(=O)=O)cc3)C(c3ccc(Cl)cc3)C2)c(O)c1 (stereo not given)	84.7%
CCOC(=O)c1sc(/N=C2\NC(=O)/C(=C/c3ccc(N4CCN(C)CC4)cc3)S2)nc1C	95%
CCC1=C[C@H]2CN(CCc3c([nH]c4ccccc34)[C@@](C(=O)OC)(c3cc4c(cc3OC)N(C)[C@H]3[C@@](O)(C(=O)OC)[C@H](OC(C)=O)[C@]5(CC)[C@@H]6C[C@@H]6CN6CC[C@]43[C@@H]65)C2)C1	16.1%
Cc1cccc2nc3c(n12)C(=O)C(=O)c1ccccc1-3	78.6%
O=C(Nc1ccc(S(=O)(=O)NC2CCCCCC2)cc1)C(c1ccccc1)S(=O)(=O)c1ccc(F)cc1 (stereo not given)	-3.97% (active)
